# LDHA block: blocks human lactate dehydrogenase A | actives 0.15% (n = 480,000) | P00338 | activity change, % (values are at about 110 or 230 µM) | purified LDHA, NADH/diaphorase-resazurin fluorescence; active compounds read low; in the data active = activity change below about -30%; inconclusive = mostly about -25% to -30%;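 also: plate controls were DMSO wells for no effect and wells without enzyme for full effect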
#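 Enzyme activity of human lactate dehydrogenase 5 (2 nM; 0.06 mM NADH, 0.2 mM pyruvate, 5 min, RT) is measured via a resazurin/diaphorase fluorescence readout of residual NADH.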
# RGS4 inhibitor: human RGS4 inhibition. P49798. Transcreener GDP fluorescence polarization, RGS4-accelerated GTP hydrolysis. Potency, µM (highest dose often 114 µM), for the others: at the top dose activity change, negative = inhibition, actives largely listed as inhibitors. actives 0.039% (n = 390,000). AID 504845; active = well fitted inhibition curve with a large enough effect; inconclusive = small, poorly fitted or top-dose-only effect; inactive = no such curve, though single readings can be large or run the other way; also: potency is read from the fitted curve at half-maximal effect; % is scaled to controls: 0 for no effect and ±100 for the full control effect; nearly all actives have a fitted effect of over 75% in size
# Target sequence (P49798 whole entry, looked up): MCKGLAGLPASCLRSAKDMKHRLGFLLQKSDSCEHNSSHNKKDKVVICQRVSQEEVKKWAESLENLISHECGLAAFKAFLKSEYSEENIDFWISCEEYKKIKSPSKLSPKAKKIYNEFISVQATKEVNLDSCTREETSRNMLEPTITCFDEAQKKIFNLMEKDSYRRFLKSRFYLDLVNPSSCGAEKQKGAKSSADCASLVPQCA
#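 MLSMR compounds (23 nl, pin-transferred) preincubated 10 min at room temperature with a 500nM (2x) first reagent, then RGS4 at 900nM (2x) plus Transcreener GDP mix added; fluorescence polarization (620/688 nm) read before and after 90 min at 30 °C.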
# DRD3 agonist: activates the human D3 dopamine receptor. P35462. D3R DiscoveRx beta-arrestin cells, luminescence, 90 min. max activation, %. actives 0.58% (n = 410,000). AID 652048; in the data active = max activation above about 30%; also: 0% is about no effect
#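 Agonist-mode cell screen: cells plated at 1500/well and incubated overnight at 37 °C, then exposed to library compounds for 90 min at 37 °C. Detection reagent was added for 30–60 min at room temperature, and luminescence was read.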
# DRD3 antagonist: D3 dopamine receptor (human) antagonism | D3R cells, DiscoveRx beta-arrestin luminescence, antagonist mode; active compounds read low | max response, negative = inhibition, % | actives 2.5% (n = 360,000) | AID 652054; in the data active = max response below about -50%; inconclusive = no clear call, values can overlap the other calls; also: % is scaled to controls: 0 for no effect and ±100 for the full control effect
#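 Cells plated overnight at 1500 cells/well, then exposed to library compounds with dopamine controls for 90 minutes at 37 degrees C. DiscoveRx reagent added for 30–60 minutes at room temperature; luminescence read, quantitative HTS format.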
# pAkt inh: inhibitors of Akt phosphorylation | Neuro2A IGF-stimulated pAkt S473 HTRF, 20 min; active compounds read low | activity change, % for hits at 50 µM | actives 0.32% (n = 360,000); in the data active = activity change below about -80%; inconclusive = mostly about -51% to -80%; also: % is scaled to controls: 0 for no effect and ±100 for the full control effect
#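 Neuro2A cells (4,500/well, DMEM with 0.5% FBS) were treated with compound at a single 50 µM final concentration, stimulated with 6 nM IGF for 20 min at 37 °C, and lysed. Phospho-Akt Ser473 was read by HTRF as 665/615 ratio ×10^4.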
# PI4K2A inh: inhibitors of human PI4K2A; Q9BTU6; purified PI4K2A, ADP-Glo luminescence, 1 h; active compounds read low; activity change, negative = inhibition, % at 76.9 µM; actives 0.13% (n = 420,000); AID 1346378; in the data active = activity change below about -50%; inconclusive = mostly about -30% to -49%;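 also: -100% = wells without enzyme as full effect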
# Target sequence (Q9BTU6 whole entry, looked up): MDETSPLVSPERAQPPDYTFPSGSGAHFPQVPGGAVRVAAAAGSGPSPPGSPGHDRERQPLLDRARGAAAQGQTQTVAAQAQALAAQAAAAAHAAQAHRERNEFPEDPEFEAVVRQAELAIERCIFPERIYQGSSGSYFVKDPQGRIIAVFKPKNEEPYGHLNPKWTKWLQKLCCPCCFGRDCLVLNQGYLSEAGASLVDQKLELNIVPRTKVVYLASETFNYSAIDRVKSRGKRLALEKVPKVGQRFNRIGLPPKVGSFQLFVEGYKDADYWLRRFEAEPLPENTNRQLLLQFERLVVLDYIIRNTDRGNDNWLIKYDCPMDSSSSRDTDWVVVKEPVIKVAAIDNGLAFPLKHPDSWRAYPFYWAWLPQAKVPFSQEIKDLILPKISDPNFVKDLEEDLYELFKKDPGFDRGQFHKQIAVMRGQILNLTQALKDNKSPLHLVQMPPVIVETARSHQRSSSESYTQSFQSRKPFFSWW
#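 ADP-Glo luminescence measured ADP generated by PI4K2A enzyme (4 ug/mL before mixing) with 1.2 mM PI substrate (pre-mix) and 300 microM ATP (pre-mix). Tris pH7.5 buffer with MgCl2, Triton X-100; 1 h reaction at ambient temperature.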
# * = called active by the depositor; i = inactive; ? = inconclusive; . = no result shown; ! = not active in a repeat; [ ] = another dose, or the depositor's remark. Most compounds without a hit are left out; they make up all but 2.8% or so of the library.
SMILES,LDHA block,RGS4 inhibitor,DRD3 agonist,DRD3 antagonist,pAkt inh,PI4K2A inh
Cc1oc2cc(OC(=O)N(C)C)ccc2c(=O)c1-c1ccc(Br)cc1,-1,.,.,.,.,.
O=C(O)[C@H]1[C@H]2CN[C@H](C(=O)O)[C@H]21,.,6µM*,.,.,.,.
Oc1c(Cl)cc(Cl)cc1CN1CCN(Cc2ccccc2)CC1,0,2%,-39,-51*,i,1
COc1ccc(C(CNC(=O)Cc2ccc(Cl)c(Cl)c2)N(C)C)cc1 (centres undefined),-8,13%,-13,-2,i,-10
Clc1ccc(C(OCCN2CCCCC2)c2ccccc2)cc1 (centres undefined),-9,4%,-93,-18,i,-6
O=C1CSC(c2ccccc2OC2CCCC2)c2cn[nH]c2N1 (centres undefined),0,.,.,.,.,.
O=C(O)c1cc(Cl)nc(Cl)c1,13,.,.,.,.,.
CCc1ccc(CN2CCN(Cc3cc(Br)ccc3O)CC2)cc1,-18,2%,-17,-80*,i,0
COc1cccc(C(=O)C2CCCN(C3CCOCC3)C2)c1 (centres undefined),-6,4%,1,-9,i,1
O=C(CSC(c1ccccc1)c1ccccc1)Nc1ccc2c(c1)OCCCO2,-1,.,.,.,.,.
COc1ccccc1C1SCC(=O)Nc2c1c(C)nn2C (centres undefined),-15,.,.,.,.,.
CC(=O)c1c(C)[nH]c(C(=O)C(C)NC(C)c2ccc(Cl)cc2Cl)c1C (centres undefined),-1,.,.,.,.,.
COc1ccccc1N1CCN(Cc2ccc(Br)s2)CC1,-13,0%,-6,-69*,i,-6
C=C1[C@@H](C)[C@H]2[C@H](Cc3ccccc3)NC(=O)[C@]23OC(=O)/C=C/[C@H](O)CCC[C@@H](C)C/C=C/[C@H]3[C@@H]1O,-11,-21%,78*,182,i,-3
Oc1c(Br)c(Br)c(Br)c(Br)c1Br,?,-9%,-85,-55*,i,1
CC(C)n1cnc2c(C(=O)N[C@H]3CN4CCC3CC4)cc(Cl)cc21,.,4.7µM*,.,.,.,.
C=C1C(=O)OC2C1CCC(C)C1(O)C=CC(=O)C21C (centres undefined),4,-15%,4,22,i,-6
Cc1nn(-c2ccccc2)c2c1C(c1cnn(C)c1C)SCC(=O)N2 (centres undefined),-19,.,.,.,.,.
O=C1C(=O)c2cccc3cccc1c23,22,20%,-18,-59*,i,9
CCN(CC)CCO[C@H]1CC[C@@]2(C)C(=CC[C@@H]3[C@@H]2CC[C@]2(C)C(=O)CC[C@@H]32)C1,.,.,34*,.,.,.
COc1ccc(CN2C(=O)NC(=O)/C(=C\c3cccc(OC)c3OC)C2=O)cc1,-31*,?,1,3,i,-19
COc1cc2c(cc1OC)C(C1c3cc4c(cc3CCN1C)OCO4)OC2=O (centres undefined),-8,15%,-6,-11,i,-1
COc1ccccc1CCNC1CCCCCC1,-12,35%,-13,?,i,-2
CN1CCC(O)(c2ccc(F)cc2)C(C(=O)c2ccc(F)cc2)C1 (centres undefined),.,.,2,.,.,5
Cc1ccc(NC(=O)c2cn(Cc3ccccc3)nn2)c(C)c1,3,.,.,.,.,.
SMILES,LDHA block,RGS4 inhibitor,DRD3 agonist,DRD3 antagonist,pAkt inh,PI4K2A inh
COC(=O)c1ccc(CBr)cc1,-2,.,.,.,.,.
COc1ccc(CCNCc2ccc(Br)cc2)cc1,11,.,.,.,.,.
CCN(CC)c1ccc(CN(C)CCc2ccc(OC)c(OC)c2)cc1,-4,-33%,-23,?,i,4
CN1C[C@H](C(=O)NC2(C)OC3(O)[C@@H]4CCCN4C(=O)[C@H](Cc4ccccc4)N3C2=O)CC2c3cccc4[nH]cc(c34)C[C@H]21 (some centres undefined),-14,2%,-57,-57*,i,8
Cc1ccc(N2C(=O)NC(=O)/C(=C\C=C\c3ccco3)C2=O)cc1C,-4,?,0,-59*,i,?
Fc1ccc2c(c1)nnn2C1CCN(Cc2nnnn2CCc2ccccc2)CC1,-1,-7%,-9,-75*,i,0
Cc1ccc(C(=O)N[C@@H](C)CN2C3=NC[C@H](Cc4ccccc4)N3C[C@H]2Cc2ccc(O)cc2)cc1Br,2,4%,-23,-27,i,4
O=C1c2ccccc2C(=O)N1SC1CCCCC1,1,?,1,-92*,i,15
COc1cccc(OC)c1CN1CCCC(C(=O)c2cccc(Cl)c2)C1 (centres undefined),2,17%,-27,-78*,i,-1
Cc1ccc(-n2nc(C)c3c2NC(=O)CSC3c2ccsc2)cc1Cl (centres undefined),0,.,.,.,.,.
CCN1CCN(C(=O)COc2ccc3c(=O)c(-c4ccc(OC)cc4)c(C)oc3c2)CC1,-5,.,.,.,.,.
CCOC(=O)C1=C(N)OC2=C(C(=O)CCC2)C12C(=O)N(C)c1ccccc12 (centres undefined),5,14%,5,7,i,-7
CC(C)Cc1nc(N2CCNCC2)c(C#N)c2c1CCCC2,4,.,.,.,.,.
O=c1[nH]c(=O)n(Cc2ccco2)c(O)c1C=NCc1cccs1,-11,-4%,3,5,-93%*,5
COc1ccc(C(=O)C2CCCN(CCc3ccccc3)C2)cc1OC (centres undefined),0,.,-25,-68*,i,-2
O=C(Cc1ccccc1)N1CCN(CC2CC=CCC2)CC1 (centres undefined),-20,-9%[11.4 µM],-16,-53*,i,0
CCc1nc(N2CCNCC2)c(C#N)c2c1CSC(C)(C)C2,-4,-2%,-3,-74*,i,8
c1ccc(C(OCCN2CCN(c3ncccn3)CC2)c2ccccc2)cc1,-8,19%,-12,-116*,i,-3
Cc1ccc(C(=O)N[C@@H](C)CN2C3=NC[C@@H](Cc4ccccc4)N3C[C@H]2Cc2ccc(O)cc2)cc1Br,1,11%,-53,-70*,i,0
CCCCCCC(C)(C)c1ccc([C@@H]2C[C@H](O)CC[C@H]2CCCO)c(O)c1,3,?,70*,102,i,-1
